The results in this text go back to PubChem BioAssay (EPA / NIEHS).

Where “and” joins values, the source holds several entries; their conditions need not be identical. Identical values can stand only once. Calls of active or inactive are those of the source. How the source made its calls: active means hit-call score of the fitted dose curve at least 0.9, where 1 is the maximum; inactive means score below 0.9.

What is called AC50 is the midpoint of the concentration-response curve, whichever way the signal moves.

Read-out in the assay: CD40, CD40 (gene 958)
The experiment in a line: BSK_SAg_CD40: BioMAP Diversity Plus: SAg Assay for CD40 Biomarker Activity (AID 2283088). Particulars: primary human HUVEC with PBMC; actives raise or lower the signal. On the procedure:
BSK_SAg is a cell-based, multiplexed-readout assay that uses umbilical vein endothelium and peripheral blood mononuclear cells, a human vascular primary cell co-culture, with measurements taken at 24 hours after chemical dosing in a 96-well plate.BSK_SAg_CD40 is one of 10 assay component(s) measured or calculated from the BSK_SAg assay. It is designed to make measurements of enzyme-linked immunosorbent assay, a form of binding reporter, as detected with fluorescence intensity signals by Enzyme-linked immunosorbent assay technology.Data from the assay component BSK_SAg_CD40 was analyzed into 1 assay endpoint. This assay endpoint, BSK_SAg_CD40, was analyzed with bidirectional fitting relative to DMSO as the negative control and baseline of activity. Using a type of binding reporter, gain or loss-of-signal activity can be used to understand changes in the signaling as they relate to the gene CD40. Furthermore, this assay endpoint can be referred to as a primary readout, because this assay has produced multiple assay endpoints where this one serves a signaling function. To generalize the intended target to other relatable targets, this assay endpoint is annotated to the cytokine intended target family, where the subfamily is inflammatory factor.
The levels of cell surface (or secreted, indicated by the prefix "s") biomarker endpoints were measured by ELISA. Overt cytotoxicity to cells in confluent adherent cultures (all systems other than the BT system) was assessed by measuring total protein levels using sulforhodamine B (SRB) staining in parallel cultures at the time of biomarker measurements, indicated as SRB endpoints. For proliferation assays for adherent cell types, individual cell types are cultured at sub-confluence and relative cell numbers quantified by SRB staining at time points optimized for each system (48 h: 3C and CASM3C systems; 72 h: BT and HDF3CGF systems; 96 h: SAg system). SRB was performed by staining cells with 0.1% SRB after fixation with 10% TCA and reading wells at 560 nm.Viability and proliferation of PBMC (T cells) was quantified by Alamar Blue reduction for the SAg and BT systems. For PBMC viability (referred to as PBMC Cytotoxicity within the assay endpoint names), cells were plated (75,000/well in a 96-well plate) and then chemical samples added for 1 h before addition of activators, SEB and TSST-1 (20 ng/mL final concentration each). Cells were incubated for 90 h. Then, Alamar Blue (20 uL/well) (Invitrogen, Cat DAL1100) was added for 6 h, and the plates were read with a fluorescence microplate reader at 546/580 nm (excitation/emission). For PBMC proliferation, cells were plated and activated as above but incubated for only 16 h prior to addition of Alamar Blue. Plates were read after 6 h.
For the compound `CC(C)C(=O)C(C)C`, the result was inactive. On to `O=C(Cl)c1cc(C(=O)Cl)cc(C(=O)Cl)c1`, for which the AC50 is 30.3 µM (active). In the case of `CO[Si](OC)(OC)c1ccccc1`, the outcome was inactive. Regarding `CCOc1nc(F)cc2nc(S(=O)(=O)Nc3c(Cl)cccc3C(=O)OC)nn12`, the result was inactive. Turning to `O=C(Nc1ccccc1SSc1ccccc1NC(=O)c1ccccc1)c1ccccc1`, the AC50 is 8.91 µM (active).

For the compound `N#[N+]c1ccc2c(S(=O)(=O)[O-])cccc2c1O`, the result was inactive. As to `C#CC1(O)CC[C@H]2[C@@H]3CCC4=CCCC[C@@H]4[C@H]3CC[C@@]21C` (stereo partly specified), the half-maximal activity concentration (AC50) was 30.2 µM (active). Consider `CCCCNc1ccc(NCCCC)c2c1C(=O)c1ccccc1C2=O`, for which the result was inactive. For the compound `CN1C(=O)N(C)C(O)C1O` (stereo unspecified), the outcome was inactive.

Turning to `c1ccc2c(c1)ccc1ncccc12`, the AC50 was 20 µM (active). Take `CCCCC(CC)COC(=O)c1ccccc1O` (stereo unspecified): the result was inactive.

As for `CCO[Si](C)(OCC)OCC`, the outcome was inactive.

As for `COc1ccc2nc(N)sc2c1`, the result was inactive.

As to `CCCCC(CC)COCC1CO1` (stereo unspecified), the result was inactive. As to `CCCCCCCCc1ccc(Nc2ccc(CCCCCCCC)cc2)cc1`, the outcome was inactive.

As for `C/C=C\C/C=C/CCCCCCCCOC(C)=O`, the AC50 is 20 µM (active). In the case of `C=CCOCC(O)CCl` (stereo unspecified), the outcome was inactive.

Turning to `O=C(c1ccc(O)cc1)c1ccc(O)cc1O`, the outcome was inactive.

As for `C=CCOc1c(Br)cc(Br)cc1Br`, the result was inactive. In the case of `C=CC(=O)OCC(Br)CBr` (stereo unspecified), the concentration at half-maximal activity (AC50) is 11.7 µM (active). For the compound `O=C1CCCN1CCO`, the result was inactive. For the compound `C=CC=CC=CCCCCC`, the outcome was inactive. Take `CC1OC1C1CCC2(C)OC2C1` (stereo unspecified): the result was inactive. The same measure, in the same setting: in the case of `O=Nc1ccc(O)cc1` it was “inactive”. Consider `CCO[Si](CCCN=C=O)(OCC)OCC`, for which the result was inactive. `c1ccc2c(c1)ccc1cc3c(ccc4ccccc43)cc12`: the result was inactive. With `CC(C)(c1cc(Br)c(OCCO)c(Br)c1)c1cc(Br)c(OCCO)c(Br)c1`, the AC50 is 13.3 µM (active).

With `S=C(NC1CCCCC1)NC1CCCCC1`, the result was inactive. In the case of `Nc1ccc(N)c(Cl)c1`, the AC50 was 26.4 µM (active) and 21.7 µM (active). As for `CCOC(=O)c1ccccc1C(=C1C=C(Br)C(=O)C(Br)=C1)c1cc(Br)c(O)c(Br)c1`, the concentration at half-maximal activity (AC50) was 19.4 µM (active) and 19.1 µM (active). Regarding `COCc1c(C(C)C)nc(C(C)C)c(/C=C/[C@@H](O)C[C@@H](O)CC(=O)O)c1-c1ccc(F)cc1`, the AC50 is 0.126 µM (active). For the compound `C=C[Si](OC(C)=O)(OC(C)=O)OC(C)=O`, the outcome was inactive. For the compound `CCCCCCCCCCCCCCCC[N+](C)(C)CC`, the AC50 was 10.2 µM (active). `c1ccc(-c2ccccn2)nc1`: the result was inactive.

For `O=c1c2ccccc2oc2ccccc12`, the result was inactive. On to `CCCCC/C=C\C/C=C\CCCCCCCC(=O)OC`, for which the concentration at half-maximal activity (AC50) is 20 µM (active).
